According to PubChem BioAssay AID1578 (Sanford-Burnham Center for Chemical Genomics, 2009):
Hit rate of the full screen: of about 290,000 compounds, about 3,000 (1%) were called active. No stated cut-off is given here; in the data, active means inhibition mostly above about 36% (no sharp cut-off); inactive means mostly below about 34%. The list comes from a sample in which actives are over-represented; it also holds similar structures and randomly drawn compounds.

experiment: NOD1 signaling inhibitors, primary screen, cell-based, luminescence, uHTS (AID 1578); settings: NOD1-driven NF-kB luciferase reporter cells, at 4 µM, hits give high values;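 further: HEK-293T reporter cells stimulated with the NOD1 agonist gamma-tri-DAP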

inhibition, inactive:
O=C(NCCCNC(=O)c1c(F)cccc1F)c1c(F)cccc1F 1.4%
C#CCn1cc(/C=N/NC(=O)c2cc3ccccc3o2)c2ccccc21 -7.9%
O=c1cc(-c2c(F)c(F)c(F)c(F)c2F)oc2ccccc12 36.7%
CCOC(=O)C1=C(C)N=c2s/c(=C/c3ccccc3)c(=O)n2C1c1ccc(OC)c(OC)c1 (stereo not given) -27.7%
COc1cc2ccccc2cc1C(=O)Nc1ccc(N2CCN(C(=O)C(C)C)CC2)cc1 17.8%
O=C(c1ccccc1)N1CCCCC(S(=O)(=O)c2ccccc2)C1=O (stereo not given) 19.8%
COc1ccc(C(=O)N2CCC(C(=O)Nc3ccc4c(c3)OCCO4)CC2)cc1 -5.6%
Cc1cc(/C=C2\SC(=S)N(Cc3ccco3)C2=O)c(C)n1-c1cccnc1 8.2%
O=C(NNC(=O)c1cc(Br)ccc1Cl)c1csc(N2CCOCC2)n1 -14.6%
CC(C)(C)c1ccc(C(=O)Nc2ccc(Oc3cccnc3)nc2)cc1 29%
O=C(OCC(=O)N1CCc2ccccc21)c1c2c(nc3ccccc13)CCCCC2 4.9%
COc1cc(/C=C/C(=O)N2CCOCC2)ccc1OCc1ccccc1 -102%
CCC(=O)Nc1sc2c(c1C(=O)N(C)C)CCCCC2 -18.5%
CCC(=O)Nc1cc2c(C)cc(=O)oc2cc1C -1.6%
CCOC(=O)C1CCN(CCC(=O)Nc2ccc(C)cc2)CC1 -32.1%
O=C(NCCSc1ccc(Br)cc1)c1ccc2nc[nH]c2c1 -38.2%
Cc1ccc(-n2cc(C(=O)O)c(=O)cc2C)c(C)c1 -25.8%
CCOc1ccccc1Nc1ncnc2ccc(Br)cc12 -11.1%
Cc1ccc(-n2cc(C(=O)c3ccc(N4CCN(C)CC4)cc3)nn2)cc1Cl -52.8%
Cc1ccccc1SCC(=O)N/N=C/c1ccc(F)cc1 4.1%
O=C(CCNS(=O)(=O)/C=C/c1ccccc1)NCCc1c[nH]c2ccccc12 -0.1%
Cc1cc(C)c2c(N)c(C(=O)NN)sc2n1 -9.3%
O=C(Nc1ccc(Cl)cc1)Nc1nnc(CSc2ccc(Cl)cc2)s1 -8.9%
CCCc1nc2ccc(N)cc2c(=O)n1Cc1ccccc1Cl -43.9%
CCN(CC)S(=O)(=O)c1cccc(N=Nc2sc(N)nc2C)c1 1.1%
CCOC(=O)c1cc(C)n(-c2c(C)n(C)n(-c3ccccc3)c2=O)c1C -12.8%
O=C1CC(N2CCC(c3nc4ccccc4[nH]3)CC2)C(=O)N1Cc1ccccc1 (stereo not given) -24.3%
Cc1ccc(N2CCN(C(=O)c3cccs3)CC2)cc1C 1.8%
CCc1ccc(/C=C/c2c[nH]c3ccccc23)[n+](CC)c1 -7.1%
CC(=O)c1ccc(-n2nncc2C(C)(C)C)cc1 60.5%
Cc1cc(C(=O)OCC(=O)NC(C)C)c(C)o1 -4%
COc1ccc(-c2csc3ncnc(N4CCN(c5ccccc5Cl)CC4)c23)cc1 -4.5%
Cc1ccc2[nH]c3c(c2c1)CCCC3C(N)=O (stereo not given) -44.3%
CC(=O)C1=C(O)C(=O)N(Cc2ccccc2)C1c1ccco1 (stereo not given) -9.8%
CCN(CC)S(=O)(=O)c1ccc2c(c1)[nH]c(=S)n2CC -41.3%
CCc1ccc(N(CC(=O)NC2CCCCC2)S(=O)(=O)c2c(C)noc2C)cc1 -14.8%
O=C(c1ccc(S(=O)(=O)Cc2ccccc2F)c([N+](=O)[O-])c1)N1CCCCCC1 1%
Cc1nn2c3ccccc3n(Cc3ccccc3)c2nc1=O -20.5%
Fc1ccc(/C=N/NC(=S)Nc2ccc(Cl)cc2Cl)cc1 8.9%
COc1ccc(N=C2NN=C(c3ccc4c(c3)OCCO4)CS2)cc1 -44.7%
Cc1ccc(CCNC(=O)C23C[C@H]4C[C@@H](C2)CC(n2nnc(C)n2)(C4)C3)cc1 -3.3%
CCCNC(=O)C(=O)NCC1CCCN1CC (stereo not given) -18.5%
C=CCn1c(=O)c2ccccc2n2c(SC(C)C(N)=O)nnc12 (stereo not given) -5.9%
COc1ccc(-c2cc(-c3ccccc3)c(C#N)c(S(C)(=O)=O)n2)cc1 19.6%
COC(=O)c1cc(-c2ccccc2)sc1NC(=O)c1cc(C)on1 -4.3%
CC(CCc1ccccc1)NC(=S)NC(=O)c1ccco1 (stereo not given) -37%
COc1ccc(CCNC(=O)CCC(=O)N2CCOc3ccc(C)cc32)cc1OC 10.2%
COc1cc(OC)c2cc(C(=O)N[C@H](C(=O)N3CCC[C@H]3C(=O)O)C(C)C)n(C)c2c1 -17.5%
O=C(NC1CCCN(c2ccc(C(F)(F)F)cn2)C1)c1ccncc1 (stereo not given) -22%
COc1cc(C(=O)N/N=C/c2ccc3c(c2)c2ccccc2n3C)ccc1O 32.9%
Cc1ccc(C(=O)c2coc3cc([N+](=O)[O-])c(O)c([N+](=O)[O-])c23)cc1 21.2%
Cc1csc2c(N3CCN(C(=O)Nc4ccc(OC(F)(F)F)cc4)CC3)ncnc12 22.6%
Cn1cnc2cc(NC(=O)COc3ccccc3)ccc21 -63.1%

inhibition, active:
CN(C(=O)CCl)C1CCCc2ccccc21 (stereo not given) 55.5%
COc1ccc(C(=O)C/C(=C\C(=O)c2ccc(C)cc2)c2ccccc2)cc1 71.2%
O=C(O)c1cc(S(=O)(=O)O)cc(Nc2c3ccccc3nc3ccccc23)c1O 30.7%
CN(C)N(Cc1ccccc1)C(=O)C(O)(c1ccccc1)c1ccccc1 63.1%
CCOC(=O)N1CCc2c(sc(NC(=O)c3ccc(Cl)s3)c2C(N)=O)C1 85.3%
O=C(Nc1nc2ccccc2[nH]1)c1ccccc1F 77.3%
O=C(O)c1c2c(nc3ccccc13)/C(=C/c1ccc(O)cc1)CC2 63.5%
